Assay [1] is described as follows: ATG_NFI_CIS: Attagene CIS-FACTORIAL HepG2 Assay for human Nuclear Factor I (NFI) (AID 2282989). To be noted: HepG2 cis-regulatory reporter, NFI response element transcription; actives raise or lower the signal. The gist of the method: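 Multiplexed cis-reporter system in human HepG2 cells reports native TF activity as reporter mRNA induction 24 h post-dose. Fragments labelled with 6-FAM, HpaI-digested and resolved by capillary electrophoresis; activity fitted both directions versus DMSO.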

Assay [2] has as its target Myc proto-oncogene protein (Homo sapiens) (UniProt P01106). The experiment in a line: ATG_Myc_CIS: Attagene CIS-FACTORIAL HepG2 Assay for human Myelocytomatosis (Myc) Proto-Oncogene Transcription Factor (AID 2282990). To be noted: HepG2, Attagene cis-reporter transcription factor activity; actives raise or lower the signal. The gist of the method:
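After 24 h chemical treatment of HepG2 cells carrying multiplexed cis-regulated reporter constructs, reporter transcripts quantified by RT-PCR and capillary electrophoresis of fluorescent fragments. Gain or loss fitted against DMSO baseline.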

A short description of assay [3]: ATG_NF_kB_CIS: Attagene CIS-FACTORIAL HepG2 Assay for human Nuclear Factor Kappa B (NF-kB) (AID 2282991). The settings on record: HepG2 Attagene cis-factorial NF-kB reporter mRNA; actives raise or lower the signal. In outline:
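HepG2 cells transfected with cis-promoter-driven reporter units, so endogenous transcription factor activity is measured. Reporter mRNA quantified 24 h after dosing by RT-PCR and capillary electrophoresis, with bidirectional fitting against DMSO.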

Assay [4] can be described thus: ATG_NRF2_ARE_CIS: Attagene CIS-FACTORIAL HepG2 Assay for human Nuclear Factor Erythroid 2 Related Factor 2 (NFR2) response to Antioxidant Response Elements (ARE) (AID 2282992).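 As to AC50: reporter mRNA level measured by RT-PCR and capillary electrophoresis fluorescence.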 To be noted: HepG2 Attagene ARE/NRF2 reporter, transcription factor activity; actives raise or lower the signal. In outline:
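Cis-factorial assay: transfected HepG2 reporter library, 24 h dosing, mRNA readout via RT-PCR/CE; DMSO-referenced bidirectional analysis.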

The nature of assay [5]: ATG_Oct_MLP_CIS: Attagene CIS-FACTORIAL HepG2 Assay for human Octamer-Binding Transcription Factor (Oct) (AID 2282993). The settings on record: HepG2 Attagene cis-factorial Oct reporter, mRNA; actives raise or lower the signal. In outline:
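After 24 h compound exposure, transfected HepG2 cells were lysed for total RNA; reporter-specific cDNA was PCR-amplified, fluorescently labelled and sized by capillary electrophoresis. Bidirectional curve fitting used DMSO as baseline.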

In assay [6] the target is Cellular tumor antigen p53 (Homo sapiens) (UniProt P04637). As to the kind of experiment: ATG_p53_CIS: Attagene CIS-FACTORIAL HepG2 Assay for human p53 Transcription Factor (AID 2282994). To be noted: HepG2 p53 cis-element reporter, Attagene mRNA; actives raise or lower the signal. In outline: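 Using HepG2 hepatoma cells carrying cis-acting multiplexed reporters, mRNA induction is detected after a 24 h exposure. Gain- and loss-of-signal responses are fitted relative to DMSO-treated cells.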

The nature of assay [7]: BSK_3C_TissueFactor: BioMAP Diversity Plus: 3C Assay for Tissue Factor Biomarker Activity (AID 2282997). To be noted: BioMAP 3C HUVEC, tissue factor biomarker readout; actives raise or lower the signal. The gist of the method:
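Primary human umbilical vein endothelial cells in the 3C system were exposed to test chemical for 24 h, then Tissue Factor measured by ELISA. Activity was fitted bidirectionally against DMSO as negative control and baseline.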

The nature of assay [8]: BSK_3C_uPAR: BioMAP Diversity Plus: 3C Assay for Urokinase-type plasminogen activator receptor (uPAR) Biomarker Activity (AID 2282998). The settings on record: BioMAP 3C HUVEC, uPAR biomarker ELISA; actives raise or lower the signal. In outline: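 Values derive from bidirectional curve fitting relative to DMSO, which served as baseline of activity. uPAR was measured by ELISA in human umbilical vein endothelial primary cultures 24 h after compound addition.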
Background: An ELISA detects its analyte on a solid surface through an enzyme-linked reagent.

Assay [9] can be described thus: BSK_3C_VCAM1: BioMAP Diversity Plus: 3C Assay for Vascular cell adhesion molecule 1 (VCAM1) Biomarker Activity (AID 2282999). The settings on record: BioMAP 3C HUVEC, VCAM1 ELISA, cytokine-stimulated; actives raise or lower the signal. The gist of the method:
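Endothelial cells from human umbilical vein are treated with test chemical. At 24 h, VCAM-1 is measured by ELISA, and responses in either direction are fitted relative to DMSO.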

Assay [10] in a line: BSK_4H_Eotaxin3: BioMAP Diversity Plus: 4H Assay for Eotaxin 3 Biomarker Activity (AID 2283000).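 As to outcome: CCL26 protein level quantified by ELISA in parallel with SRB cytotoxicity check.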 To be noted: primary human endothelial cells (HUVEC); actives raise or lower the signal. In outline: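 HUVEC, 24 h post-dose, ELISA for Eotaxin-3/CCL26. Gain or loss of signal fitted bidirectionally vs DMSO baseline.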
In assay [11] the target is human Peroxisome Proliferator-activated Receptor alpha (PPARa), PPARA (gene 5465) (UniProt Q07869). As to the kind of experiment: ATG_PPARa_TRANS: Attagene TRANS-FACTORIAL HepG2 Assay for human Peroxisome Proliferator-activated Receptor alpha (PPARa) (AID 2283001; active = hit-call score of the fitted dose curve at least 0.9, where 1 is the maximum). In outline:
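Reporter transcripts from GAL4-UAS units in transfected HepG2 were quantified 24 h after dosing. Detection used reverse transcription, PCR, fluorescent primer extension and capillary electrophoresis, with DMSO as baseline.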

Read-out in assay [12]: Intercellular Adhesion Molecule 1 (ICAM1), ICAM1 (gene 3383)
The experiment in a line: BSK_3C_ICAM1: BioMAP Diversity Plus: 3C Assay for Intercellular Adhesion Molecule 1 (ICAM1) Biomarker Activity (AID 2283003). The settings on record: primary human endothelial cells (HUVEC); actives raise or lower the signal. The gist of the method: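 Human vascular endothelial primary cells, 3C conditions, 24 h treatment. ICAM-1 by ELISA.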

Assay [13] is described as follows: BSK_3C_Proliferation: Cell Proliferation Assessment in the BioMAP Diversity Plus: 3C Assay (AID 2283006).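 As to AC50: potency may reflect either rise or fall in cell number versus DMSO.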 To be noted: primary human endothelial cells (HUVEC). The gist of the method:
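Proliferation of human vascular endothelial primary cells after 48 h dosing, quantified as SRB-stained protein at 560 nm relative to DMSO.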

Assay [14] has as its target Peroxisome proliferator-activated receptor gamma (Homo sapiens) (UniProt P37231). The experiment in a line: ATG_PPARg_TRANS: Attagene TRANS-FACTORIAL HepG2 Assay for human Peroxisome Proliferator-activated Receptor-gamma (PPARg) (AID 2283007; active = hit-call score of the fitted dose curve at least 0.9, where 1 is the maximum). The gist of the method:
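HepG2 cells are transiently transfected with GAL4-UAS reporter units driven by chimeric NR-Gal4 fusions and dosed for 24 h. Reporter mRNA is quantified by RT-PCR, 6-FAM labelling, HpaI digestion and capillary electrophoresis. Induction is scored against DMSO.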

For assay [15], the target named is human RAR-related Orphan Receptor beta (RORb), RORB (gene 6096) (UniProt Q92753). As to the kind of experiment: ATG_RORb_TRANS: Attagene TRANS-FACTORIAL HepG2 Assay for human RAR-related Orphan Receptor beta (RORb) (AID 2283010; active = hit-call score of the fitted dose curve at least 0.9, where 1 is the maximum). In outline:
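In this TRANS-format test, human HepG2 cells express chimeric NR-Gal4 fusion proteins driving GAL4-UAS reporters. After 24 h dosing, reporter transcripts are measured by fluorescent RT-PCR/capillary electrophoresis, with DMSO as negative control.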

In assay [16] the target is human Peroxisome Proliferator-activated Receptor delta (PPARd), PPARD (gene 5467) (UniProt Q03181). As to the kind of experiment: ATG_PPARd_TRANS: Attagene TRANS-FACTORIAL HepG2 Assay for human Peroxisome Proliferator-activated Receptor delta (PPARd) (AID 2283002; active = hit-call score of the fitted dose curve at least 0.9, where 1 is the maximum). The gist of the method:
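Read-out is induced reporter mRNA, quantified by RT-PCR with fluorescent labelling and capillary electrophoresis after 24 h dosing. Cells are HepG2 transiently carrying multiple GAL4-UAS reporter units driven by exogenous NR-GAL4 chimeras; DMSO serves as baseline.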

Assay [17] concerns the target Nuclear receptor subfamily 1 group I member 2 (Homo sapiens) (UniProt O75469). The experiment in a line: ATG_PXR_TRANS: Attagene TRANS-FACTORIAL HepG2 Assay for human Pregnane X Receptor (PXR) (AID 2283008; active = hit-call score of the fitted dose curve at least 0.9, where 1 is the maximum). In outline:
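Fluorescence intensity of FAM-labelled, HpaI-digested reporter amplicons, separated by capillary electrophoresis, quantifies induction. HepG2 cells with PXR-Gal4 trans-reporter system were exposed 24 h; DMSO defines baseline.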

Assay [18] concerns the target Retinoic acid receptor alpha (Homo sapiens) (UniProt P10276). As to the kind of experiment: ATG_RARa_TRANS: Attagene TRANS-FACTORIAL HepG2 Assay for human Retinoic Acid Receptor alpha (RARa) (AID 2283005; active = hit-call score of the fitted dose curve at least 0.9, where 1 is the maximum). The gist of the method: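 Reporter transcripts, measured by RT-PCR with fluorescent labeling and capillary electrophoresis after 24 h dosing, reflect activity of an exogenous human RARa–GAL4 fusion in transiently transfected HepG2. Fitted for increase relative to DMSO.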

The target in assay [19] is human Retinoic Acid Receptor gamma (RARg), RARG (gene 5916) (UniProt P13631). The experiment in a line: ATG_RARg_TRANS: Attagene TRANS-FACTORIAL HepG2 Assay for human Retinoic Acid Receptor gamma (RARg) (AID 2283009; active = hit-call score of the fitted dose curve at least 0.9, where 1 is the maximum). The gist of the method:
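HepG2, RARg-GAL4 TRANS system, 24 h exposure; reporter mRNA by RT-PCR + CE fluorescence; increase over DMSO.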

The structures appear in SMILES notation. Several values for one entry are separate records, joined by “and”; a condition that tells them apart may be missing. Identical values can stand only once. Inconclusive results are not listed. Some compounds were tested as several samples or in several runs, with calls that do not always agree. Activity calls are given as the source filed them. The calls were made as follows, unless noted: active = hit-call score of the fitted dose curve at least 0.9, where 1 is the maximum; inactive = score below 0.9.

Chain of human RAR-related Orphan Receptor beta (RORb), RORB (gene 6096) (Q92753 whole entry, looked up, the tested form may be a part): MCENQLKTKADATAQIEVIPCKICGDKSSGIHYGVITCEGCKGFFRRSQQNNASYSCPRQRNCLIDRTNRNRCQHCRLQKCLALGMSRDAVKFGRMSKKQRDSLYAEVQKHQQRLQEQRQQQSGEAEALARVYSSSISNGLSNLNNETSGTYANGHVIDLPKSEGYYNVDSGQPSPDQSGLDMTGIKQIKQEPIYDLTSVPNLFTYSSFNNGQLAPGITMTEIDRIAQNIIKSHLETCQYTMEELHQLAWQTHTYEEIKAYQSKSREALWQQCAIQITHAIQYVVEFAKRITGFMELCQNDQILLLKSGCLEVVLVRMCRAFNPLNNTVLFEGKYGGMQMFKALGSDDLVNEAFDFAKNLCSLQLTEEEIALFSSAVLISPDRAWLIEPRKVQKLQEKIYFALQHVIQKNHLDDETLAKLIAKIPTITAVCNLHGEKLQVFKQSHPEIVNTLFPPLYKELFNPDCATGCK
Chain of Nuclear receptor subfamily 1 group I member 2 (Homo sapiens) (O75469 whole entry, looked up, the tested form may be a part): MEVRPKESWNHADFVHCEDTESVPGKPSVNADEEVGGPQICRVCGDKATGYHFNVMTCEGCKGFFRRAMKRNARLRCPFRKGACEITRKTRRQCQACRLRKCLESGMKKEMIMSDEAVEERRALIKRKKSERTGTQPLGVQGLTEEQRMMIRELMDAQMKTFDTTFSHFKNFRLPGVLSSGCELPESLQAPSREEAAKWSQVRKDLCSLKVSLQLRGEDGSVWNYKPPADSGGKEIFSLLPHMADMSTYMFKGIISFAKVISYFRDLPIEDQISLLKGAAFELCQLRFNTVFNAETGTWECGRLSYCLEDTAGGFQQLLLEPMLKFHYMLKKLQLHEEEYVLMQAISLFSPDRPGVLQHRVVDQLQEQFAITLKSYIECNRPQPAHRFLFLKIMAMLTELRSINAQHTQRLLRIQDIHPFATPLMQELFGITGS
Chain of Cellular tumor antigen p53 (Homo sapiens) (P04637 whole entry, looked up): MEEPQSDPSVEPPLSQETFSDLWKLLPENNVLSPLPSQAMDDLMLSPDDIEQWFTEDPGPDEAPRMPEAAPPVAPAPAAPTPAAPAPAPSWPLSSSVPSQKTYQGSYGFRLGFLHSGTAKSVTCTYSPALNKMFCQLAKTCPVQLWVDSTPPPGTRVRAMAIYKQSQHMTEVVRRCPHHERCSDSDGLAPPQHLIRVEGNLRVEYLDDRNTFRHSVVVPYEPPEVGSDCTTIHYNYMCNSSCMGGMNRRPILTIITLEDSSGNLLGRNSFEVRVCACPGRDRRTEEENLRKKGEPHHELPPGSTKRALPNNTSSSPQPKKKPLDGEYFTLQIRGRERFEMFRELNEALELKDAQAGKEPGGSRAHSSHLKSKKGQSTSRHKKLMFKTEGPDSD
Chain of Myc proto-oncogene protein (Homo sapiens) (P01106 whole entry, looked up, the tested form may be a part): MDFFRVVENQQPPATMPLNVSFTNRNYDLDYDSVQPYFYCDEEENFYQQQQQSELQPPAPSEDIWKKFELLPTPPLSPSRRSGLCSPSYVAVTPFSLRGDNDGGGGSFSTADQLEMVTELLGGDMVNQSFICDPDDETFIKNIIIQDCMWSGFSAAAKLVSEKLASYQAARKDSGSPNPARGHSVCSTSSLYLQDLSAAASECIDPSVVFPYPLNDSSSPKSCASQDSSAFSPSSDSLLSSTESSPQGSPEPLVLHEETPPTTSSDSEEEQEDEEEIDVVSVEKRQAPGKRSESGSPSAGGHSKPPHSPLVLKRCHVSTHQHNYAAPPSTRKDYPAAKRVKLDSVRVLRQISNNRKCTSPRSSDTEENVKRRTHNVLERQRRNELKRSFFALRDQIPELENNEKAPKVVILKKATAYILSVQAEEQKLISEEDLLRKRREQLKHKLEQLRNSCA
Chain of human Peroxisome Proliferator-activated Receptor delta (PPARd), PPARD (gene 5467) (Q03181 whole entry, looked up, the tested form may be a part): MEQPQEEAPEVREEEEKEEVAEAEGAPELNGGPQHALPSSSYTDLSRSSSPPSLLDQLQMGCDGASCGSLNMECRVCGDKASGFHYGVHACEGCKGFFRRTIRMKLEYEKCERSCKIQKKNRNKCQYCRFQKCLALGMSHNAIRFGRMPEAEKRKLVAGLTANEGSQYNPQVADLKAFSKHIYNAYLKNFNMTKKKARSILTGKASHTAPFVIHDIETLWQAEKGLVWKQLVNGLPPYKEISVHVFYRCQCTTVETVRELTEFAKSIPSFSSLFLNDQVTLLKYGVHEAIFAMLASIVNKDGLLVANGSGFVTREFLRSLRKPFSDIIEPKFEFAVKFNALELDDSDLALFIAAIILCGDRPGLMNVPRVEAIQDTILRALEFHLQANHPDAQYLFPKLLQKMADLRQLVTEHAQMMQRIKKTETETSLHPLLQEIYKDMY
Chain of human Peroxisome Proliferator-activated Receptor alpha (PPARa), PPARA (gene 5465) (Q07869 whole entry, looked up, the tested form may be a part): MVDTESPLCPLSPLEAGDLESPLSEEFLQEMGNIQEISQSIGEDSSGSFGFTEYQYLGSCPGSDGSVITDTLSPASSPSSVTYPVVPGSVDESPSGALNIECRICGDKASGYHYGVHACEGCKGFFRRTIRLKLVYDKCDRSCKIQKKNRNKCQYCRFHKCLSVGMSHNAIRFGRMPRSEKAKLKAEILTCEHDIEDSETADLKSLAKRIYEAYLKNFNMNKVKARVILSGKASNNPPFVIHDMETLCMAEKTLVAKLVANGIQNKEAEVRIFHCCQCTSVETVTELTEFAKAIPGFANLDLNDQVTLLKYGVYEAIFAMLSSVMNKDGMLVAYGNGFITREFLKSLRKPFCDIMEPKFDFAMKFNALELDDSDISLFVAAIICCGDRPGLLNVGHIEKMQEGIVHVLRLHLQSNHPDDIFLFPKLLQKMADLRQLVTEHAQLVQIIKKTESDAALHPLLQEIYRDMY
Chain of Peroxisome proliferator-activated receptor gamma (Homo sapiens) (P37231 whole entry, looked up, the tested form may be a part): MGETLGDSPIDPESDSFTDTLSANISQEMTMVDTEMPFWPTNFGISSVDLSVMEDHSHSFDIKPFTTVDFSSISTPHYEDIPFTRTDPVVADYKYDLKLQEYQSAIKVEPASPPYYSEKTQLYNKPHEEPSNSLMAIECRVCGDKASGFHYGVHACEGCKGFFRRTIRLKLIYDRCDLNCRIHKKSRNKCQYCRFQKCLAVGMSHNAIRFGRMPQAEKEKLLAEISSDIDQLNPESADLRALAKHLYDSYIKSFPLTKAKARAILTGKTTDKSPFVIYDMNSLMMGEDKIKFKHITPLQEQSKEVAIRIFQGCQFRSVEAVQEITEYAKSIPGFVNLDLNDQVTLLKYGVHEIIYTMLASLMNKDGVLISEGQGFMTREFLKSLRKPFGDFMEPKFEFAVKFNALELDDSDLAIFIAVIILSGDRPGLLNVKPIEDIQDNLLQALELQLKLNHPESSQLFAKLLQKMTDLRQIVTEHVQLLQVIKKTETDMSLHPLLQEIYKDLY
Chain of human Retinoic Acid Receptor gamma (RARg), RARG (gene 5916) (P13631 whole entry, looked up, the tested form may be a part): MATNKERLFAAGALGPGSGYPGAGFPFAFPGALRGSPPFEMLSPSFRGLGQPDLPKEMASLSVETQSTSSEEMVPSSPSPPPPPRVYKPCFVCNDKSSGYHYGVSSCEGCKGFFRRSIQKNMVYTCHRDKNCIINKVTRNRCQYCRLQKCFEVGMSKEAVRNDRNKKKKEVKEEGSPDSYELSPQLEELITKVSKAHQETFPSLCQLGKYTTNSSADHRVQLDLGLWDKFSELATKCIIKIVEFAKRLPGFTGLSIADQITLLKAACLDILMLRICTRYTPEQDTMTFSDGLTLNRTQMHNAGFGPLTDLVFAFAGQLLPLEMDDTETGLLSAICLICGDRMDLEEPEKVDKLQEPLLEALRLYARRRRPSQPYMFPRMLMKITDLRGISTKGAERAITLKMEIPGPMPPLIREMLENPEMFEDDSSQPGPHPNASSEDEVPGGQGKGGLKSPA
Chain of Retinoic acid receptor alpha (Homo sapiens) (P10276 whole entry, looked up, the tested form may be a part): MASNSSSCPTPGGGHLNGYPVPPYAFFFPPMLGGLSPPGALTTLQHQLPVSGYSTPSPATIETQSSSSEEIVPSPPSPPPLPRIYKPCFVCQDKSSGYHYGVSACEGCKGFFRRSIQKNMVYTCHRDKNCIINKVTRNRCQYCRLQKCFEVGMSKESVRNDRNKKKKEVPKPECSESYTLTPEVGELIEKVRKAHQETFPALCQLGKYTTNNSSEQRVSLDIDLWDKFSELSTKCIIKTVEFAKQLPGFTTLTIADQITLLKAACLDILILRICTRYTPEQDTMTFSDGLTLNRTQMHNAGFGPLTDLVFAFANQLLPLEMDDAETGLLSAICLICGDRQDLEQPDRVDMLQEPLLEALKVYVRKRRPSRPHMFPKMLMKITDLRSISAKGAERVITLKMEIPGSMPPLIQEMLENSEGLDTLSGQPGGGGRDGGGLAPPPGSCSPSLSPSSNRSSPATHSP

For orientation: AC50 means the concentration at which the activity in the assay is half-maximal. Regarding `C=CC(=O)NCNC(=O)C=C`, the outcome in assay [1], in assay [2], in assay [5], in assay [6], in [7] and in assay [8] was inactive. The result in [9], in assay [10], in assay [11], in assay [12], in assay [13] and in assay [14] was inactive. Besides, the molecule was classed as inactive in assay [15]. Moreover, the half-maximal activity concentration (AC50) was 100 µM (active) in assay [3] and 61.1 µM (active) in [4].

As to `Oc1ccc(C(c2ccc(O)cc2)(C(F)(F)F)C(F)(F)F)cc1`, the AC50 in assay [1] was 17.7 µM (active); in [2], 20.3 µM (active); in assay [4], 11.1 µM (active) [middle of 4 runs]; in assay [5], 16.3 µM (active) and 16.7 µM (active) and 18.1 µM (active); in [6] it was 16.9 µM (active); in assay [7], 35 µM (active). In addition, the AC50 is 21.9 µM (active) in assay [8]; 33.6 µM (active) in assay [9]; 34.8 µM (active) in assay [10]; 38.3 µM (active) in [12]; 12.8 µM (active) in [13]; 6 µM (active) [middle of 4 runs] in [17]. In addition, the call in [1], in [2], in [3], in [5], in assay [6] and in assay [16] was inactive. For the same molecule, the outcome in assay [14] and in assay [15] was inactive.

Take `c1ccc(-c2ccccc2)cc1`: the outcome in assay [1], in assay [2], in assay [3], in assay [4], in assay [5] and in assay [7] was inactive. Further, the result in assay [8], in assay [9], in assay [10], in assay [11], in [16] and in assay [12] was inactive. In addition, the outcome in assay [13] and in [17] was inactive. For the same molecule, in [6], the concentration at half-maximal activity (AC50) is 197 µM (active).

`Oc1c(Cl)c(Cl)c(Cl)c(Cl)c1Cl`: the AC50 was 27.4 µM (active) and 51 µM (active) in [1]; 50 µM (active) and 91.9 µM (active) in assay [2]; 9.11 µM (active) in [3]; 13.7 µM (active) and 12.5 µM (active) and 2.62 µM (active) in [4]; 31.1 µM (active) and 11.4 µM (active) and 73.1 µM (active) in assay [5]; 51 µM (active) in assay [6]. Also, the half-maximal activity concentration (AC50) was 26.9 µM (active) in [7]; 13.5 µM (active) and 10.7 µM (active) in assay [8]; 10.2 µM (active) and 32.3 µM (active) in [9]; 17 µM (active) and 9.54 µM (active) in [10]; 33.7 µM (active) in [12]; 15.4 µM (active) and 14.7 µM (active) in assay [13]. The concentration at half-maximal activity (AC50) in [14] is 4.28 µM (active) and 2.53 µM (active) and 7.91 µM (active); in [17], 13.8 µM (active) and 3.3 µM (active). For the same molecule, the molecule was classed as inactive in [1], in [2], in assay [3], in [6], in assay [7] and in assay [11]. Besides, the result in [12], in [18], in assay [17], in assay [19] and in assay [15] was inactive.

Regarding `COS(=O)(=O)OC`, the molecule was classed as inactive in [1], in assay [2], in [3], in [4], in [5] and in assay [6]. Further, the outcome in [7], in [8], in [9], in assay [10], in assay [11] and in [16] was inactive. The outcome in [12], in [13] and in [15] was inactive.

(Values after PubChem BioAssay (EPA / NIEHS).)
